Among the data in PubChem BioAssay (NCI) are growth inhibition values, retold here.

Assay [1] can be described thus: NCI Yeast Anticancer Drug Screen. Data for the rad50 strain (AID 155).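 Also: 0% = growth of vehicle-only cultures of the same strain.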 Conditions: S. cerevisiae rad50 strain growth inhibition; at 50.0 µM; active compounds read high. An outline of the steps: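 Growth of the mutant yeast was measured after compound exposure and referenced to vehicle-treated cultures.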
Assay [2] can be described thus: NCI Yeast Anticancer Drug Screen. Data for the mec2-1 strain (AID 157). Conditions: S. cerevisiae mec2-1 strain, at 50.0 µM, active compounds read high. In short, it runs like this:
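Strain: mec2-1 (DNA repair/cell cycle alteration). Compound exposure, then growth measured; inhibition expressed relative to vehicle.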

Assay [3] is described as follows: NCI Yeast Anticancer Drug Screen. Data for the sgs1 mgt1 strain (AID 161).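 Also: 0% = growth of cultures given vehicle only.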 Conditions: S. cerevisiae sgs1 mgt1 strain, at 50.0 µM, active compounds read high. An outline of the steps: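 Genetically altered yeast, compound exposure, growth inhibition relative to vehicle.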
The nature of assay [4]: NCI Yeast Anticancer Drug Screen. Data for the cln2 rad14 strain (AID 165).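 Also: 0% = growth equal to vehicle treated cultures.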 Conditions: S. cerevisiae cln2 rad14 strain, at 50.0 µM, active compounds read high. An outline of the steps: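 Compounds are applied to the cln2 rad14 yeast strain, and growth is then compared with that of vehicle-treated cultures to give inhibition.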
A short description of assay [5]: NCI Yeast Anticancer Drug Screen. Data for the bub3 strain (AID 167). Conditions: S. cerevisiae bub3 mutant strain, at 50.0 µM, active compounds read high. In short, it runs like this:
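Whole-cell yeast assay. The mutant strain was incubated with compounds, and growth inhibition was determined by comparison with vehicle-treated cells.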

Assay [6] can be described thus: NCI Yeast Anticancer Drug Screen. Data for the mlh1 rad18 strain (AID 175). Conditions: S. cerevisiae mlh1 rad18 strain growth inhibition; at 50.0 µM; active compounds read high. In short, it runs like this: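 Read-out is yeast growth inhibition, calculated against vehicle-only controls. The compound was applied to a strain engineered with DNA damage repair alterations.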

Compounds without any hit were thinned out: in the full panel of roughly 79,000, 15% have a hit. A number with no mark means an inactive call. The source made the active and inactive calls. Rule as the data show it: active = growth inhibition above about 70%; inactive = the rest.

Take `[O-][n+]1onc2c1CCC(=N\O)/C2=N/Nc1ccccc1`: the growth inhibition in assay [1] was -1.55%; in assay [2], -1.05%; in assay [3] it was -15.1%; in assay [4], 34.9%; in assay [5] it was 18.6%; in assay [6], 11.3%.

On to `CC(C)(CCCCC(C)(C)C1NC(=O)N1)C1NC(=O)N1`, for which the growth inhibition in assay [1] was -42.6%; in assay [2] it was -7.4%; in assay [3], -67.9%; in assay [4], -46.5%; in assay [5] it was -9.1%; in assay [6], -43.1%.

Take `C/C(CC(=O)Nc1cc(C)ccc1C)=N/N=C(N)N`: the growth inhibition in assay [1] was -24.6%; in assay [2], -28.3%; in assay [3] it was -11.5%; in assay [4], 17.8%; in assay [5] it was -22.9%; in assay [6], -8.55%.

Take `CC(=[N-])CC(C)=O.O=C(CC(=Nc1ccccc1)c1ccccc1)c1ccccc1.[Cu+]`: the growth inhibition in assay [1] is -21.2%; in assay [2] it was -7.5%; in assay [3] it was 1.6%; in assay [4], 29.3%; in assay [5], -3.45%; in assay [6] it was 16.2%.

Turning to `O=C(O)c1ccccc1C(NC(=O)N1C(=O)C=CC1=O)NC(=O)N1C(=O)C=CC1=O`, the growth inhibition in assay [1] was 29.2%; in assay [2], -5.1%; in assay [3], -2.85%; in assay [4], 16.4%; in assay [5], 4.8%; in assay [6], 12.8%.

As to `CCOc1ccccc1C1=CCCCCC1`, the growth inhibition in assay [1] is -0.65%; in assay [2], -5%; in assay [3], -9%; in assay [4] it was -24.6%; in assay [5], -10%; in assay [6], 1.3%.

Regarding `CC(Oc1ccc2c(-c3ccc(Cl)cc3)cc(=O)oc2c1)C(=O)O` (stereo not given), the growth inhibition in assay [1] was -15.9%; in assay [2], -4.15%; in assay [3], 13.6%; in assay [4], 19.1%; in assay [5], -7.15%; in assay [6] it was 32.9%.

For `CN(C=O)c1c(F)cc(C(=O)O)cc1F`, the growth inhibition in assay [1] is 3.05%; in assay [2] it was 4.1%; in assay [3] it was -3.3%; in assay [4] it was 4.1%; in assay [5] it was -6.65%; in assay [6] it was 8.15%.

Regarding `CNC(=O)Oc1ccc2c(c1)[C@]1(C)CCN(C)[C@@H]1N2C`, the growth inhibition in assay [1] is -9.7%; in assay [2], -29.8%; in assay [3], -32.7%; in assay [4], -5.55%; in assay [5] it was -35.7%; in assay [6], -37.2%.

On to `Cn1c(=O)c2c(nc(C[N+]3([O-])CCOCC3)n2C)n(C)c1=O`, for which the growth inhibition in assay [1] is -4.75%; in assay [2], -34.9%; in assay [3] it was -27.9%; in assay [4] it was 8.35%; in assay [5], -11.5%; in assay [6], -27.9%.

As to `CN1c2ccccc2Sc2cc(/C=C3/SC(=S)NC3=O)ccc21`, the growth inhibition in assay [1] is 1.95%; in assay [2], 4.6%; in assay [3] it was 3.55%; in assay [4] it was -19.8%; in assay [5] it was 38.8%; in assay [6], 0.15%.

As to `OC(c1ccccc1)C(Cc1ccccc1)N1CCCCC1` (stereo not given), the growth inhibition in assay [1] is 2.4%; in assay [2] it was 1.3%; in assay [3], 23.2%; in assay [4], -4.45%; in assay [5], 7.7%; in assay [6], 5.35%.

As for `CC(Cc1ccccc1)Nc1ccccc1` (stereo not given), the growth inhibition is 17.8% in assay [1]; 3.5% in assay [2]; 31.4% in assay [3]; -10.3% in assay [4]; -12.5% in assay [5]; 62.4% in assay [6].

On to `O=C(O)c1c[nH]c2cc(OCc3ccccc3)ccc2c1=O`, for which the growth inhibition in assay [1] was -4.1%; in assay [2], -44.4%; in assay [3], -45.5%; in assay [4], -7.15%; in assay [5], -21.1%; in assay [6], 7.75%.

Consider `CCCCCCCC(=O)N(CCCCC)CCCCC`, for which the growth inhibition in assay [1] is 66.5%; in assay [2], 77.2% (active); in assay [3], 77.2% (active); in assay [4] it was 74% (active); in assay [5], 66.5%; in assay [6], 66.5%.

With `O=C(CCl)NC(=O)NC1=C(Cl)C(=O)c2ccccc2C1=O`, the growth inhibition was 98% (active) in assay [1]; 98.6% (active) in assay [2]; 98.3% (active) in assay [3]; 97.7% (active) in assay [4]; 98.3% (active) in assay [5]; 97.7% (active) in assay [6].

Regarding `C=CCOC(=O)Nc1cccc(O)c1`, the growth inhibition in assay [1] was 16.9%; in assay [2] it was -5.95%; in assay [3], 3.2%; in assay [4] it was -57.6%; in assay [5] it was -29.6%; in assay [6], 1.4%.

As to `COc1ccc(C[C@H](N)C(=O)NC2C(CO)OC(n3cnc4c(N(C)C)ncnc43)C2O)cc1` (stereo not given in full), the growth inhibition is -1.7% in assay [1]; -35.1% in assay [2]; -18.4% in assay [3]; -0.8% in assay [4]; -26.9% in assay [5]; -17.3% in assay [6].

With `Cc1cc(S(=O)(=O)Nc2nnc3c4ccccc4cnn23)c(S)cc1Cl`, the growth inhibition in assay [1] is -38%; in assay [2] it was -24.4%; in assay [3], -21%; in assay [4] it was 2.7%; in assay [5], -15.8%; in assay [6], -31.6%.

Regarding `COc1c(C)c(OCC=C(C)C)cc(CO)c1CO`, the growth inhibition in assay [1] was 11.8%; in assay [2], -3.2%; in assay [3], -13.9%; in assay [4], -8.15%; in assay [5], -0.95%; in assay [6] it was -84.5%.
